Vaccinia Venus – qHTS for Stage-Specific Inhibitors of Vaccinia Orthopoxvirus: Venus Reporter Primary qHTS; 330,000 compounds, 0.46% hits; Vaccinia virus Venus reporter expression, fluorescence; Potency, µM (doses to about 36.5 µM), actives largely listed as inhibitors; AID 720580, 2013; calls by dose curve; tested in A549 cells; also: nearly all actives have a fitted effect of over 30% in size
FMDV antiviral – High Throughput Screening for Foot and Mouth Disease Virus Antivirals | FMDV antiviral cell-based qHTS | Potency, µM (highest dose often 57.9 µM), usual class: inhibitors | 410,000 compounds, 1.2% hits | AID 1159524, 2015; calls by dose curve; tested in HEK293T cells; also: read-out not given here; nearly all actives have a fitted effect of over 45% in size
HCV inh – qHTS Assay for Inhibitors of Hepatitis C Virus (HCV) | Potency, µM (doses to about 41.8 µM), usual class: inhibitors | Huh7.5.1 HCVcc-Cre infection, luciferase reporter, 44 h | 340,000 compounds, 3.4% hits | AID 651820, 2012; active = well fitted inhibition curve with a large enough effect; inconclusive = small, poorly fitted or top-dose-only effect, or another doubt; inactive = no such curve, though single readings can be large or run the other way
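1,000 cells/well; 4 h culture; + compound; + HCVcc-Cre (~0.5 moi); 44 h; luciferase substrate, RT 15 min; read 15 sec.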
HCMV antiviral – qHTS Assay for inhibitors of the human cytomegalovirus (HCMV); HFF cells, HCMV-luciferase reporter, 72 h; stronger effect = lower value; activity change, negative = inhibition, % at 57.5 µM; 410,000 compounds, 4.5% hits; in the data active = activity change below about -60%; inconclusive = no clear call, values can overlap the other calls; inactive = above about -39%
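Cell-based, HFFs, 1000 cells/well, 16 h 37C; cpds in DMSO + HCMV-luc, MOI 1 PFU/cell; 72 h 37C; OneGlo luminescence after 5 min RT; norm. to buffer vs Salinomycin 10uM.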
VACV mCherry inh – qHTS for Stage-Specific Inhibitors of Vaccinia Orthopoxvirus: mCherry Reporter Primary qHTS; AID 720579, 2013; Potency, µM (series often up to 36.5 µM), most hits filed as inhibitors; 310,000 compounds, 0.63% hits; Vaccinia virus mCherry reporter infection, fluorescence; calls by dose curve; tested in A549 cells; also: nearly all actives have a fitted effect of over 35% in size
A number is an active result; – = inactive; ? = inconclusive; · = no result shown; + = active, no number; ! = repeats disagree. Most compounds without a hit are left out; they make up all but 7.3% or so of the library.

SMILES | Vaccinia Venus | FMDV antiviral | HCV inh | HCMV antiviral | VACV mCherry inh
O=C(NC1CCCCC1)c1ccc2c(c1)N(Cc1ccccc1Cl)C(=O)c1ccccc1S2 | – | – | · | – | –
O=C(O)c1cccc(Nc2nc(-c3ccc([N+](=O)[O-])cc3)nc3ccccc23)c1 | · | – | – | -71 | ·
C[C@H]1O[C@@H](O[C@H]2[C@@H](O)C[C@H](O[C@H]3[C@@H](O)C[C@H](O[C@H]4CC[C@@]5(C)[C@H](CC[C@@H]6[C@@H]5C[C@@H](O)[C@]5(C)[C@@H](C7=CC(=O)OC7)CC[C@]65O)C4)O[C@@H]3C)O[C@@H]2C)C[C@H](O)[C@@H]1O | 0.282µM | ? | ? | -99.7 | ?
COc1cc(C(C)=O)ccc1COc1ccc(C(=O)OCC(=O)NC(C)(C)C)cc1OC | – | 20µM | – | – | –
CC(=O)c1c(C)[nH]c(C(=O)OCC(=O)Nc2cccc(S(=O)(=O)N3CCCC3)c2)c1C | – | 14µM | ? | -65 | –
COc1ccccc1C(=O)Nc1c(C(=O)N(CCN(C)C)Cc2ccco2)oc2ccccc12 | – | ? | ? | -82! | –
COc1cccc(OCCn2cc(C(=O)c3ccco3)c3ccccc32)c1 | – | – | 20µM | – | –
O=C(CN1CCN(c2ccccc2)CC1)N1N=CCC1c1ccccc1 (stereo unspecified) | – | – | ? | – | ·
CCOC(=O)C(=Cc1cn(C)c2ccc(S(=O)(=O)N(C)C)cc12)C(=O)OCC | – | 32µM | – | – | –
O=C(NCc1ccccc1)C1(C(F)(F)F)CC(CCCO)CCCO1 (stereo unspecified) | – | – | – | – | –
Cc1cnc(C)c(-c2ccc(F)c3c2OC(CNC(=O)Cc2c(F)cccc2F)C3)n1 (stereo unspecified) | – | – | · | · | –
CCCN1Cc2cccc(C(=O)Nc3cccc(C(=O)OCC)c3)c2C1=O | – | – | · | – | –
CCc1ccc(OCCn2c(CCNC(=O)C3CCCCC3)nc3ccccc32)cc1 | – | · | · | · | –
CC1Sc2ccc(S(=O)(=O)N3CCC(C(=O)NCC(C)c4ccccc4)CC3)cc2NC1=O (stereo unspecified) | – | ? | 11µM | – | –
Cc1ccc(/C=N/NC(=O)c2c[nH]c3ccccc23)s1 | ? | – | – | -72 | ?
CC1CCc2c(sc3ncn(CC(=O)N=Nc4c(O)[nH]c5ccccc45)c(=O)c23)C1 (stereo unspecified) | · | – | – | – | ·
CC(=O)n1c(Cl)c(NC(=O)CCl)c2ccccc21 | ? | 32µM | 14µM | -98 | 10µM
CCC1(C2CCN(C(=O)c3cc4ccccc4o3)CC2)NC(=O)N(CCc2scnc2C)C1=O (stereo unspecified) | – | – | · | · | –
CCC[C@H]1[C@@H](NC(=O)Nc2ccccc2)CC[C@@]23CCCN2C(=O)CCC[C@@H]13 | · | · | · | – | ·
Cn1c(=O)c(C#N)c(-c2ccc(F)cc2)c2cc(C(=O)c3cc(Cl)cc(Cl)c3O)cnc21 | · | ? | 11µM | -61 | ·
CCOc1ccccc1NC(=O)NCc1ccccc1F | · | – | 11.2µM | – | ·
Cc1ccc(C)c(-c2[nH]ncc2CN2CCCC(CO)(Cc3ccccc3C)C2)c1 (stereo unspecified) | – | – | 13µM | – | –
O=C(NCC(c1ccco1)N1CCCCC1)c1ccc(OCc2ccccc2)cc1 (stereo unspecified) | – | – | – | – | –
COc1cccc(CN2CCC(c3nnc(SCC4CCCO4)n3C)CC2)c1O (stereo unspecified) | – | – | · | · | –
O=C(Cc1ccc(N2CCNC2=O)cc1)N1CCCC(Nc2ccc(F)c(F)c2)C1 (stereo unspecified) | – | – | ? | -61 | ?
COc1ccc(C(=O)N/N=C/c2sc3ccccc3c2O)cc1 | ? | – | ? | · | ?
CNC(=O)[C@@H]1C[C@H](Sc2nc3ccccc3[nH]2)CN1Cc1cccc(C(F)(F)F)c1 | – | – | · | · | –
CCCCc1ccc(NC(=S)NCc2cccs2)cc1 | · | – | – | -80 | ·
COc1ccc(C2=Nc3ccccc3N(C(=O)c3ccc(C(F)(F)F)cc3)C2C(=O)NCc2ccccc2)cc1 (stereo unspecified) | ? | – | · | ? | –
